Bioassay records deposited in PubChem BioAssay by several laboratories.
Peg3 prom inh: Peg3 promoter-driven luciferase inhibitors, primary screen, cell-based, HeLa, luciferase luminescence; HeLa PEG-Prom luciferase reporter, overnight; inhibition, % at 20 µM; actives 1.7% (n = 360,000);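 active = inhibition of at least 50% at 20 µM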
KKLEB cytotox: cytotoxicity in KKLEB CF airway cells, primary screen, cytotoxicity control for CF NF-kB inhibitor project, cell-based, uHTS, fluorescence assay plates; KKLEB CF airway cells viability, ATPlite luminescence, overnight; hits give low values; cells stimulated with P. aeruginosa culture filtrate; activity change (cytotoxicity), % at 5 µM; actives 0.36% (n = 360,000);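 active = corrected activity change at or below -50% at 5 µM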
CF NFkB inh: inhibitors of PAF-induced NF-kB signaling, primary screen, cell-based, GFP fluorescence, uHTS. KKLEB NF-kB-GFP reporter, GFP fluorescence overnight. inhibition, % at 5 µM. actives 0.86% (n = 360,000);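 active = at least 50% inhibition at 5 µM, scaled per plate between neutral and stimulator controls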;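 note: PAF is a Pseudomonas aeruginosa culture filtrate used as stimulus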
HIF-2a inh: HIF-2a reporter inhibitors, primary screen, luminescence, 786-0 RCC cells. inhibition, % at 18.8 µM. AID 624352, 2012. 786-0 RCC cells HIF-2a reporter, luciferase luminescence, overnight. actives 0.72% (n = 360,000);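 active = inhibition of the luminescence signal of 40% or more relative to plate controls, in a single-dose primary screen at 18.75 µM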
MITF TRPM1 inh: inhibitors of MITF-dependent TRPM1 promoter reporter, primary screen, cell-based, SK-MEL-5, single point, luciferase. SK-MEL-5 TRPM1 promoter luciferase, 24 h. inhibition, % at 12.5 µM. actives 0.83% (n = 330,000);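 active = mean inhibition across replicates of 60% or more, whatever share of single replicates reaches that level; inconclusive = some that reach 60%, reason not given; inactive = mean inhibition across replicates below 60%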
EBV LMP1 NFkB: EBV LMP1-driven NF-kappaB luciferase reporter inhibitors, primary screen, cell-based, luminescence, single point; inhibition, % at 12.5 µM; actives 0.69% (n = 350,000); LMP1-induced NF-kappaB luciferase reporter cells; in the data active = inhibition above about 41%; inconclusive = no clear call, values can overlap the other calls
Of the large screens only hits and unclear results are named; the others gave an inactive call. Sampled rows, rich in hits. Any-hit rate of the full collection: about 3%.

CN1CCN(c2ncnc3c2ncn3[C@H]2CN(C)C[C@@H](CO)O2)CC1	none (no result: MITF TRPM1 inh, EBV LMP1 NFkB)
O=C(C(=O)N(C1CCCCC1)C1CCCCC1)c1ccccc1	none (no result: Peg3 prom inh, KKLEB cytotox, CF NFkB inh, MITF TRPM1 inh, EBV LMP1 NFkB)
Cc1cc(C)cc(-n2c(N)c(C(=O)Nc3c(C)n(C)n(-c4ccccc4)c3=O)c3nc4ccccc4nc32)c1	Peg3 prom inh 91
CC(C)CC(N)c1csc(NC(=O)C(c2ccccc2)c2ccccc2)n1 (stereo not drawn)	Peg3 prom inh 95 (no result: MITF TRPM1 inh, EBV LMP1 NFkB)
COc1ccc(-n2nc3c(N4CCC(C(=O)NCc5ccco5)CC4)nnc(C)c3c2C)cc1	none
COc1ccc(NC(=O)CN2C(=O)NC(C)(c3ccc(C)cc3)C2=O)c([N+](=O)[O-])c1 (stereo not drawn)	EBV LMP1 NFkB 51
COc1ccc(NC(=O)Cn2c(=O)n(-c3ccc(CC(=O)NCc4ccco4)cc3)c(=O)c3ccccc32)cc1	MITF TRPM1 inh 71
CCn1c2ccccc2c(=O)c2ccccc21	none
C[C@@H]1CN([C@@H](C)CO)C(=O)CCCn2nncc2CO[C@H]1CN(C)S(=O)(=O)c1ccc(-c2ccccc2)cc1	none (no result: MITF TRPM1 inh)
N#C/C(=C\c1ccc([N+](=O)[O-])o1)C(=O)Nc1ccc(F)cc1	Peg3 prom inh 53
CCN(CC)CCC(c1cc(OC)c(OC)c(OC)c1)c1c(OC)cc(OC)c2c(C)cc(=O)oc12 (stereo not drawn)	none
Cc1cccn2c(=O)c3cc(C(=O)NC4CCCC4)c(=N)n(Cc4ccc(F)cc4)c3nc12	Peg3 prom inh 57.9
Oc1ccc(Oc2ccc3c(C(F)(F)F)cc(C(F)(F)F)nc3n2)cc1	EBV LMP1 NFkB 48
COc1ccc(-n2nc3c(N4CCC(C(=O)NCC(C)c5ccccc5)CC4)nnc(C)c3c2C)cc1 (stereo not drawn)	Peg3 prom inh 75, MITF TRPM1 inh 68
CC(C)c1ccc(NC(=O)Nc2nc(CN)cs2)cc1	none (no result: MITF TRPM1 inh, EBV LMP1 NFkB)
COc1ccc(OC)c2c1C(=O)C(Cl)=C(Cl)C2=O	Peg3 prom inh 107, KKLEB cytotox -54, CF NFkB inh 90, HIF-2a inh 94, MITF TRPM1 inh 88
O=c1oc(Cl)c(Cl)c2ccccc12	MITF TRPM1 inh 90
CC(C)c1onc(C(=O)N2CCN(c3ccccc3)CC2)c1[N+](=O)[O-]	none
COc1ccc(Cn2c(O)c(C=Nc3ccc(OC)cc3)c3ccccc3c2=O)cc1	none
CN1CCN(c2ccc(NC(=O)c3ccco3)cc2Cl)CC1	EBV LMP1 NFkB 59.8
Cc1ccc(C(C)C)c(OCc2ccc(C(=O)N/N=C/c3cccc(O)c3O)cc2)c1	HIF-2a inh 71.0, MITF TRPM1 inh 82.7
Cc1nnc(SCC(=O)Nc2cc(-c3cc(C)c(C)cc3C)nn2-c2ccccc2)s1	EBV LMP1 NFkB 50
COc1cccc(/C=N/NC(=O)C(=O)Nc2ccccc2OC(F)(F)C(F)F)c1	none
NC(=O)c1cc2c3ccccc3ccn2c1-c1ccccc1	none
CCCCCc1cc(=O)oc2c(C(CCN3CCCC(C)C3)c3ccc(N(C)C)cc3)c(OC)cc(OC)c12 (stereo not drawn)	Peg3 prom inh 94.4
NC(Cc1ccc(Cl)cc1)c1csc(Nc2nccc(C(F)(F)F)n2)n1 (stereo not drawn)	Peg3 prom inh 83 (no result: MITF TRPM1 inh, EBV LMP1 NFkB)
CC(=O)OCC(=O)C1(O)CCC2C3CCC4=CC(=O)C=CC4(C)C3(F)C(O)CC21C (stereo not drawn)	CF NFkB inh 73
c1ccc(C[n+]2cccc3c4ccccc4ccc32)cc1	MITF TRPM1 inh 61.8
CC(=O)Nc1ccc(C(=O)N/N=C/c2ccccc2OCc2ccccc2)cc1	none
CCCCN(C=O)c1c(CC)nc2ccc(C(=O)NCCCn3ccnc3)cn12	none (no result: MITF TRPM1 inh, EBV LMP1 NFkB)
NC(c1csc(Nc2ccc(C(F)(F)F)cn2)n1)C1CCCCC1 (stereo not drawn)	Peg3 prom inh 99 (no result: MITF TRPM1 inh, EBV LMP1 NFkB)
CCCC/C=C1\CCc2c([nH]c3ccccc23)C1=O	none
O=C(Nc1ccc(Nc2ccccc2)cc1)c1ccc(F)cc1	none
O=C1c2ccccc2S(=O)N1c1cccc(F)c1 (stereo not drawn)	none (no result: MITF TRPM1 inh)
COC(=O)C(C(=O)OC)[C@@H]1C=C[C@H](C[N+](=O)[O-])N(C(C)=O)C1	none
CCCC1=Nc2cc(C(=O)NCCCOC(C)C)ccc2Sc2ccccc21	none
O=C1C=C(Nc2cccnc2)c2ccccc2C1=O	CF NFkB inh 54, MITF TRPM1 inh 101
